Rows were chosen to be rich in hits. Some 27% of all compounds tested hit in one or more screens of this group.
sEH activator: activators of human soluble epoxide hydrolase | 91,000 tested, 0.04% active | activation, % at 2 µM | purified human sEH enzymatic activity, activator screen; in the data active = activation above about 37%
CYP2C9 inhib: blocks human cytochrome P450 2C9. P11712. CYP2C9 Supersomes, luciferin-H conversion, luminescence. inhibition, % at 5 µM. 96,000 tested, 20% active. AID 777;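 active = blocking of liver enzyme CYP2C9 beyond about 50% at 5 µM, limit read from the data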
Target sequence (P11712 whole entry, looked up): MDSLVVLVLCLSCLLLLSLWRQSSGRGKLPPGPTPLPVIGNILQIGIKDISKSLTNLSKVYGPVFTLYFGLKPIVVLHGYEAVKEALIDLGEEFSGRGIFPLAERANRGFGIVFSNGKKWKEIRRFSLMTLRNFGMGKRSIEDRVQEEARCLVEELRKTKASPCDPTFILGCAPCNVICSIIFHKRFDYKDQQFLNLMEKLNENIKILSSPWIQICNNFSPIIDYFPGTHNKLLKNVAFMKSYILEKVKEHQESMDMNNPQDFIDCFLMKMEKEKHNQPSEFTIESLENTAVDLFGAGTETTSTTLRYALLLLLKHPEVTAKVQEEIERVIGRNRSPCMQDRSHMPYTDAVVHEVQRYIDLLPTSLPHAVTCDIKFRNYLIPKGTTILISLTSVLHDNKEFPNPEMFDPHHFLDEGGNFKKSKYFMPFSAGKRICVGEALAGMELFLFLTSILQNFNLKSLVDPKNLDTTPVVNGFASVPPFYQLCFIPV
CYP2C19 inhib: inhibitors of human CYP2C19. inhibition, % at 5 µM. 96,000 tested, 21% active. AID 778. CYP2C19 Supersomes, luciferin-H EGE luminescence, 30 min. P33261;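 active = CYP2C19 inhibition above a set limit at 5 µM in the primary screen, cut at about 50% in these data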;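 also: plate controls were negative control wells for no effect and 2.5 mM tranylcypromine positive control for full effect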
sEH inhibitor: soluble epoxide hydrolase (human) inhibition | P34913 | recombinant human sEH enzymatic activity assay | inhibition, % at 2 µM | 91,000 tested, 0.34% active; in the data active = inhibition above about 80%
CYP2C19 activ: activators of human cytochrome P450 2C19; 96,000 tested, under 10 active; P33261; recombinant CYP2C19, luciferin-H EGE luminescence; hits give high values; 0 = fully inhibited enzyme, 1 = untreated enzyme; activation factor at 5 µM;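 active = activation factor of at least 2 at 5 µM in the primary screen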;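 also: 0 = wells with 2.5 mM tranylcypromine and 1 = vehicle-only wells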
CYP2C9 act: increases human cytochrome P450 2C9 activity | 96,000 tested, 1.4% active | AID 1024 | activation factor at 5 µM | recombinant CYP2C9, luciferin-H conversion, luminescence; hits give high values; factor 1 = untreated enzyme, 0 = blocked;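 active = activation factor of 2 or more for CYP2C9 at a 5 µM dose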;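 also: 0 = sulfaphenazole-blocked wells and 1 = vehicle-only wells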
* = called active by the depositor.

O=C(NCc1ccc(F)cc1)c1cc2n(n1)C(C(F)(F)F)CC(C1CC1)N2 (centres undefined) was read as CYP2C9 inhib 40, CYP2C19 inhib 42, CYP2C19 activ 0.6 and CYP2C9 act 0.6.
Screening C=CCn1cc(C(=O)NCc2cccnc2)c(=O)c2cc(S(=O)(=O)N(CC)CC)ccc21 returned sEH activator 2, CYP2C9 inhib 89*, CYP2C19 inhib 43, sEH inhibitor 0, CYP2C19 activ 0.6 and CYP2C9 act 0.1.
`O=C(c1ccc2c(c1)OCO2)N(c1ccc(Cl)cc1)C1C=CS(=O)(=O)C1` (centres undefined) gave CYP2C9 inhib 25, CYP2C19 inhib 70*, CYP2C19 activ 0.3 and CYP2C9 act 0.8.
Cc1ccc(C2C=C(c3ccccc3OC(F)F)Nc3ncnn32)cc1 (centres undefined) was read as CYP2C9 inhib 66*, CYP2C19 inhib 36, CYP2C19 activ 0.6 and CYP2C9 act 0.3.
Cc1cccc(NC(=O)c2ccc(C3SCC(=O)N3CCc3ccccc3)cc2)c1C (centres undefined) was read as sEH activator 1, CYP2C9 inhib 89*, CYP2C19 inhib 82*, sEH inhibitor -2, CYP2C19 activ 0.2 and CYP2C9 act 0.1.
COc1ccc(CCNC(=O)CSc2ncnc3c2oc2ccccc23)cc1OC was read as sEH activator 4, CYP2C9 inhib 82*, CYP2C19 inhib 51*, sEH inhibitor -4, CYP2C19 activ 0.5 and CYP2C9 act 0.2.
O=C(c1oc2ccccc2c1CSCc1ccccc1)N1CCN(c2ncccn2)CC1 was read as sEH activator -6, CYP2C9 inhib 80*, CYP2C19 inhib 62*, sEH inhibitor 6, CYP2C19 activ 0.4 and CYP2C9 act 0.2.
Cc1nc2ccc(S(=O)(=O)NC(C(=O)N3CCn4c3nc3ccccc34)C(C)C)cc2s1 (centres undefined) was read as sEH activator 6, CYP2C9 inhib 11, CYP2C19 inhib 2, sEH inhibitor -8, CYP2C19 activ 1 and CYP2C9 act 0.9.
CCOc1ccc(OCC(=O)N2CCOCC2)cc1 was read as sEH activator 11, CYP2C9 inhib -11, CYP2C19 inhib 30, sEH inhibitor -8, CYP2C19 activ 0.7 and CYP2C9 act 1.1.
For Cc1nc2sc(C(c3ccco3)N3CCc4ccccc4C3)c(O)n2n1 (centres undefined) the results were sEH activator 2 and sEH inhibitor -2.
CCC(C)[C@H](NC(=O)NCC1CCCO1)C(=O)OC (some centres undefined) was read as sEH activator -5, CYP2C9 inhib -12, CYP2C19 inhib -14, sEH inhibitor 2, CYP2C19 activ 1.1 and CYP2C9 act 1.1.
For CCOC(=O)C(Cc1c[nH]c2ccccc12)NC(=O)CNC(C)=O (centres undefined) the results were sEH activator -2, CYP2C9 inhib 5, CYP2C19 inhib 2, sEH inhibitor 2, CYP2C19 activ 1 and CYP2C9 act 0.9.
For Cc1cc2ccccn2c1C(=O)c1ccncc1 the results were sEH activator 2, CYP2C9 inhib 65*, CYP2C19 inhib 98*, sEH inhibitor -1, CYP2C19 activ 0 and CYP2C9 act 0.3.
Screening CCOC(=O)CC1(c2ccccc2)CCOC(C)(C)C1 (centres undefined) returned sEH activator -2, CYP2C9 inhib 34, CYP2C19 inhib 87*, sEH inhibitor 5, CYP2C19 activ 0.1 and CYP2C9 act 0.7.
For COc1ccc(CCNC(=O)c2nnn(-c3cccc(C)c3)c2N)cc1OC the results were sEH activator 2, CYP2C9 inhib 68*, CYP2C19 inhib 8, sEH inhibitor 0, CYP2C19 activ 0.9 and CYP2C9 act 0.3.
For COCc1cc(C)nc2sc(C(=O)N3CCN(c4ccccc4)CC3)c(N)c12 the results were sEH activator -3, CYP2C9 inhib 78*, CYP2C19 inhib 80*, sEH inhibitor 2, CYP2C19 activ 0.2 and CYP2C9 act 0.2.
For N#CCCN/N=C(\Cc1nc2ccccc2[nH]1)c1ccccc1 the results were sEH activator 2, CYP2C9 inhib 23, CYP2C19 inhib 16, sEH inhibitor -2, CYP2C19 activ 0.8 and CYP2C9 act 0.8.
CC1(C)CC(=O)c2cnc(N3CCc4ccccc4C3)nc2C1 was read as sEH activator 2, CYP2C9 inhib 17, CYP2C19 inhib 11, sEH inhibitor -2, CYP2C19 activ 0.9 and CYP2C9 act 0.8.
`O=C1NCCN1C(=O)c1ccco1` gave sEH activator -1, CYP2C9 inhib 10, CYP2C19 inhib 2, sEH inhibitor 3, CYP2C19 activ 1 and CYP2C9 act 0.9.
Screening COc1ccc(Cc2nnc(SCC(=O)Nc3nc(C)cs3)o2)cc1 returned sEH activator -1, CYP2C9 inhib 6, CYP2C19 inhib 7, sEH inhibitor 4, CYP2C19 activ 0.9 and CYP2C9 act 0.9.
`COc1ccc(C(=O)N(Cc2ccco2)C(C(=O)NC2CCCC2)c2ccc(O)cc2)cc1OC` (centres undefined) gave sEH activator -1, CYP2C9 inhib 56*, CYP2C19 inhib 50*, sEH inhibitor -1, CYP2C19 activ 0.5 and CYP2C9 act 0.4.
`CCOC(=O)N1CCOCCOCCN(C(=O)OCC)CCOCC1` gave sEH activator -3, CYP2C9 inhib 13, CYP2C19 inhib 13, sEH inhibitor 3, CYP2C19 activ 0.9 and CYP2C9 act 0.9.
For CC(C)Oc1cccc(C(=O)O)c1 the results were sEH activator 7, CYP2C9 inhib 6, CYP2C19 inhib 1, sEH inhibitor -6, CYP2C19 activ 1 and CYP2C9 act 0.9.
Screening Cc1onc(-c2ccccc2Cl)c1C(=O)N/N=C(\N)COc1ccc(Cl)cc1 returned sEH activator 5, CYP2C9 inhib 34, CYP2C19 inhib 0, sEH inhibitor -6, CYP2C19 activ 1 and CYP2C9 act 0.7.
`N=C1C(c2ccccc2)=C(O)CN1c1ccc2c(c1)OCO2` gave CYP2C9 inhib -5, CYP2C19 inhib -9, CYP2C19 activ 1.1 and CYP2C9 act 1.1.
Screening CN(C)S(=O)(=O)Oc1cccc(C(=O)Nc2ccccc2Cl)c1 returned sEH activator 8, CYP2C9 inhib 52*, CYP2C19 inhib 52*, sEH inhibitor -8, CYP2C19 activ 0.5 and CYP2C9 act 0.5.
For O=C1CCN(N=Nc2cccc(Cl)c2)N1 the results were sEH activator -11, CYP2C9 inhib 18, CYP2C19 inhib 1, sEH inhibitor 12, CYP2C19 activ 1 and CYP2C9 act 0.8.
Screening CC(=O)Nc1ccc(Oc2cc(C#N)c(C#N)cc2N2CCOCC2)cc1 returned sEH activator 7, CYP2C9 inhib 53*, CYP2C19 inhib 42, sEH inhibitor -5, CYP2C19 activ 0.6 and CYP2C9 act 0.5.
For CCOC(=O)c1[nH]c2ccc(OC)cc2c1NS(=O)(=O)c1ccc(OC)cc1OC the results were sEH activator -2, CYP2C9 inhib 67*, CYP2C19 inhib 57*, sEH inhibitor 1, CYP2C19 activ 0.4 and CYP2C9 act 0.3.

From PubChem BioAssay
